PubChem BioAssay (EPA / NIEHS)
Activity calls are given as the source filed them. How the source made its calls: active means hit-call score of the fitted dose curve at least 0.9, where 1 is the maximum; inactive means score below 0.9.

Key:
[1] = read-out: Macrophage colony-stimulating factor (MCSF), CSF1 (gene 1435); experiment: BSK_hDFCGF_MCSF: BioMAP Diversity Plus: hDFCGF Assay for Macrophage colony-stimulating factor (MCSF) Biomarker Activity (AID 2283060); details: primary human foreskin fibroblasts; actives raise or lower the signal
Summary of the method: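 ELISA read-out of M-CSF in human dermal foreskin fibroblast cultures, 24 h after chemical dosing; gain or loss of signal fitted bidirectionally relative to DMSO baseline.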

[2] = BSK_hDFCGF_SRB: Viability Assessment in the BioMAP Diversity Plus: hDFCGF Assay (AID 2283061); details: primary human foreskin fibroblasts;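 further: cells exposed to compound for 24 h before the read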
Summary of the method: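 Primary human foreskin fibroblasts; 24 h post-dose; fixed 10% TCA, stained 0.1% SRB, A560 read; total protein as overt cytotoxicity measure; curves fit bidirectionally vs DMSO control.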

[3] = read-out: TIMP metallopeptidase inhibitor 1 (TIMP1), TIMP1 (gene 7076); experiment: BSK_hDFCGF_TIMP1: BioMAP Diversity Plus: hDFCGF Assay for TIMP metallopeptidase inhibitor 1 (TIMP1) Biomarker Activity (AID 2283062); details: primary human foreskin fibroblasts; actives raise or lower the signal
Summary of the method: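 ELISA readout of TIMP-1 from human dermal foreskin fibroblast cultures 24 h post-dosing. Curves were fitted in both directions against DMSO baseline, with SRB total-protein staining in parallel cultures as a cytotoxicity check.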

[4] = read-out: Monokine induced gamma interferon (MIG), CXCL9 (gene 4283); experiment: BSK_hDFCGF_MIG: BioMAP Diversity Plus: hDFCGF Assay for Monokine induced gamma interferon (MIG) Biomarker Activity (AID 2283063); details: primary human foreskin fibroblasts; actives raise or lower the signal
Summary of the method: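 Fibroblasts (human foreskin, primary) dosed, 24 h, MIG by ELISA; fit bidirectional vs DMSO.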

[5] = read-out: Matrix Metallopeptidase 1 (MMP1), MMP1 (gene 4312); experiment: BSK_hDFCGF_MMP1: BioMAP Diversity Plus: hDFCGF Assay for Matrix Metallopeptidase 1 (MMP1) Biomarker Activity (AID 2283064); details: primary human foreskin fibroblasts; actives raise or lower the signal
Summary of the method: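 hDFCGF primary fibroblasts (human foreskin); chemical added; 24 h; MMP1 by ELISA; bidirectional fit vs DMSO.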

[6] = read-out: Vascular cell adhesion molecule 1 (VCAM1), VCAM1 (gene 7412); experiment: BSK_hDFCGF_VCAM1: BioMAP Diversity Plus: hDFCGF Assay for Vascular cell adhesion molecule 1 (VCAM1) Biomarker Activity (AID 2283065); details: primary human foreskin fibroblasts; actives raise or lower the signal;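 on AC50: VCAM-1 protein level quantified by ELISA after 24 h chemical exposure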
Summary of the method: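 ELISA read-out of VCAM-1 on human skin fibroblasts, 24 h post-dose; gain or loss of signal fitted bidirectionally against DMSO baseline.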

[7] = read-out: Plasminogen activator inhibitor-1 (PAI1), SERPINE1 (gene 5054); experiment: BSK_hDFCGF_PAI1: BioMAP Diversity Plus: hDFCGF Assay for Plasminogen activator inhibitor-1 (PAI1) Biomarker Activity (AID 2283066); details: primary human foreskin fibroblasts; actives raise or lower the signal
Summary of the method: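 Human foreskin fibroblasts in the hDFCGF system were dosed with compound for 24 h; PAI-1 was quantified by ELISA. Bidirectional curve fitting used DMSO as negative control and baseline.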

[8] = read-out: Intercellular Adhesion Molecule 1 (ICAM1), ICAM1 (gene 3383); experiment: BSK_KF3CT_ICAM1: BioMAP Diversity Plus: KF3CT Assay for Intercellular Adhesion Molecule 1 (ICAM1) Biomarker Activity (AID 2283067); details: primary human keratinocytes with fibroblasts; actives raise or lower the signal
Summary of the method: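 ELISA readout of ICAM-1; KF3CT human skin co-culture (keratinocytes + foreskin fibroblasts), 24 h post-dose; gain/loss fit vs DMSO baseline.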

[9] = read-out: Interferon-gamma inducible Protein 10 (IP10), CXCL10 (gene 3627); experiment: BSK_KF3CT_IP10: BioMAP Diversity Plus: KF3CT Assay for Interferon-gamma inducible Protein 10 (IP10) Biomarker Activity (AID 2283068); details: primary human keratinocytes with fibroblasts; actives raise or lower the signal
Summary of the method: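 In a primary skin co-culture of keratinocytes and fibroblasts, IP-10 is quantified by ELISA at 24 h after dosing. SRB staining of parallel wells monitors overt toxicity. Curves are fitted both directions against DMSO.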

[10] = BSK_KF3CT_SRB: Viability Assessment in the BioMAP Diversity Plus: KF3CT Assay (AID 2283069); details: primary human keratinocytes with fibroblasts;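 further: total protein by sulforhodamine B staining as a cytotoxicity measure; read 24 h after compound addition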
Summary of the method: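 Keratinocytes co-cultured with foreskin fibroblasts (human primary); chemical added, 24 h; fix 10% TCA, stain 0.1% SRB, A560. Bidirectional fit vs DMSO.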

[11] = read-out: Interleukin-1 alpha (IL1a), IL1A (gene 3552); experiment: BSK_KF3CT_IL1a: BioMAP Diversity Plus: KF3CT Assay for Interleukin-1 alpha (IL1a) Biomarker Activity (AID 2283070); details: primary human keratinocytes with fibroblasts; actives raise or lower the signal
Summary of the method: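 Chemicals were dosed onto co-cultured human keratinocytes and foreskin fibroblasts, IL-1a was quantified by ELISA at 24 h, and activity was fitted in both directions relative to DMSO controls.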

[12] = read-out: TIMP metallopeptidase inhibitor 2 (TIMP2), TIMP2 (gene 7077); experiment: BSK_KF3CT_TIMP2: BioMAP Diversity Plus: KF3CT Assay for TIMP metallopeptidase inhibitor 2 (TIMP2) Biomarker Activity (AID 2283071); details: primary human keratinocytes with fibroblasts; actives raise or lower the signal
Summary of the method: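 Human primary keratinocyte/foreskin fibroblast co-culture dosed with chemical and sampled at 24 h. TIMP-2 levels quantified by ELISA; bidirectional fitting against DMSO negative control as baseline.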

[13] = read-out: Transforming growth factor beta 1 (TGFb1), TGFB1 (gene 7040); experiment: BSK_KF3CT_TGFb1: BioMAP Diversity Plus: KF3CT Assay for Transforming growth factor beta 1 (TGFb1) Biomarker Activity (AID 2283072); details: primary human keratinocytes with fibroblasts; actives raise or lower the signal
Summary of the method: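 Human keratinocyte plus foreskin fibroblast primary co-culture, dosed with chemical for 24 h. TGF-b1 quantified by ELISA. Activity fitted bidirectionally against DMSO negative control as baseline.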

[14] = read-out: C-C motif chemokine 2 (Homo sapiens) (UniProt P13500); experiment: BSK_KF3CT_MCP1: BioMAP Diversity Plus: KF3CT Assay for Monocyte Chemoattractant Protein 1 (MCP1/CCL2) Biomarker Activity (AID 2283073); details: primary human keratinocytes with fibroblasts; actives raise or lower the signal
Summary of the method: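 KF3CT skin co-culture (keratinocytes/foreskin fibroblasts), 24 h post-dose; MCP-1 by ELISA; gain/loss of signal fit bidirectionally vs DMSO baseline.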

[15] = read-out: Matrix Metallopeptidase 9 (MMP9), MMP9 (gene 4318); experiment: BSK_KF3CT_MMP9: BioMAP Diversity Plus: KF3CT Assay for Matrix Metallopeptidase 9 (MMP9) Biomarker Activity (AID 2283074); details: primary human keratinocytes with fibroblasts; actives raise or lower the signal;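 on AC50: MMP9 protein level quantified by ELISA in the co-culture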
Summary of the method: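 Human keratinocyte/foreskin fibroblast co-culture; compound added; 24 h; MMP-9 by ELISA; bidirectional fit vs DMSO baseline.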

[16] = read-out: urokinase plasminogen activator (uPA), PLAU (gene 5328); experiment: BSK_KF3CT_uPA: BioMAP Diversity Plus: KF3CT Assay for urokinase plasminogen activator (uPA) Biomarker Activity (AID 2283075); details: primary human keratinocytes with fibroblasts; actives raise or lower the signal
Summary of the method: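 ELISA readout of uPA, analyzed for signal gain or loss relative to DMSO, from a human primary keratinocyte–foreskin fibroblast co-culture measured 24 h after chemical treatment.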

[17] = read-out: CD40, CD40 (gene 958); experiment: BSK_LPS_CD40: BioMAP Diversity Plus: LPS Assay for CD40 Biomarker Activity (AID 2283076); details: primary human HUVEC with PBMC; actives raise or lower the signal
Summary of the method: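 ELISA readout of CD40 in HUVEC/PBMC co-culture (BSK_LPS system), 24 h post-dosing; bidirectional curve fit, DMSO baseline; parallel SRB total-protein staining for cytotoxicity.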

[18] = read-out: Interleukin-8 (IL8), CXCL8 (gene 3576); experiment: BSK_LPS_IL8: BioMAP Diversity Plus: LPS Assay for Interleukin-8 (IL8) Biomarker Activity (AID 2283078); details: primary human HUVEC with PBMC; actives raise or lower the signal
Summary of the method: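 HUVEC + PBMC co-culture, LPS-activated; test chemicals dosed, IL-8 read by ELISA at 24 h. Bidirectional curve fit vs DMSO baseline (gain or loss of signal).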

[19] = BSK_LPS_SRB: Viability Assessment in the BioMAP Diversity Plus: LPS Assay (AID 2283079); details: primary human HUVEC with PBMC;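 further: total protein by sulforhodamine B absorbance as a cytotoxicity measure; measured one day after compound addition; fitted in both directions against DMSO so loss or gain of signal counts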
Summary of the method: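 HUVEC + PBMC co-culture, LPS-stimulated; compound 24 h. 10% TCA fix, 0.1% SRB stain, A560. Bidirectional fit vs DMSO.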

[20] = read-out: E-selectin (Homo sapiens) (UniProt P16581); experiment: BSK_LPS_Eselectin: BioMAP Diversity Plus: LPS Assay for Eselectin Biomarker Activity (AID 2283077); details: primary human HUVEC with PBMC; actives raise or lower the signal
Summary of the method: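 ELISA readout of E-selectin, 24 h post-dose, HUVEC + PBMC co-culture (LPS system). Gain or loss of signal vs DMSO baseline, bidirectional fit.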

Measured: AC50

Sequence of E-selectin (Homo sapiens) (P16581 whole entry, looked up): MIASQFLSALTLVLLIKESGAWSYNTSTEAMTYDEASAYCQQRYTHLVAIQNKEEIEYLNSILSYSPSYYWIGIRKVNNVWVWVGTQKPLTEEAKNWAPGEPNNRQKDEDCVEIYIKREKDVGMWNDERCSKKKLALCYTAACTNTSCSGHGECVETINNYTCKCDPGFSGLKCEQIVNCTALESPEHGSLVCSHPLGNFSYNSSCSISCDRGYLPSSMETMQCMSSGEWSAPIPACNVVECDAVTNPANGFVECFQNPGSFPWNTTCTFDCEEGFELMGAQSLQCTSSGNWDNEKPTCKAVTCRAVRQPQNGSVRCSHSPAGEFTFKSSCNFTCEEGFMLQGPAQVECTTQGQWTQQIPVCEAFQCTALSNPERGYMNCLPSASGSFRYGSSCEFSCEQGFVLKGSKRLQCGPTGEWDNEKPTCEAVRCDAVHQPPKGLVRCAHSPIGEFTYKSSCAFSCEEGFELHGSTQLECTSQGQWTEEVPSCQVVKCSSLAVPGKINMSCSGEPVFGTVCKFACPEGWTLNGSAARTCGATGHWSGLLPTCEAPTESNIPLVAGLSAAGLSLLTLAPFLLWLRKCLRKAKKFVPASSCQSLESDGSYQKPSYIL

CCOC(=O)C(C)OC(=O)c1cc(Oc2ccc(C(F)(F)F)cc2Cl)ccc1[N+](=O)[O-] (stereo not given)
active: [1] 8.12 µM | [15] 5.83 µM | [19] 6.48 µM
not listed: [20]
inactive: all other assays above

CC(C)NC(=O)N1CC(=O)N(c2cc(Cl)cc(Cl)c2)C1=O
active: [5] 0.148 µM
not listed: [19] | [20]
inactive: all other assays above

Cc1cnc(C2=NC(C)(C(C)C)C(=O)N2)c(C(=O)O)c1 (stereo not given)
not listed: [19] | [20]
inactive: all other assays above

CC(C)Oc1cccc(NC(=O)c2ccccc2C(F)(F)F)c1
active: [2] 20 µM
not listed: [19] | [20]
inactive: all other assays above

CC(C)(C)C(=O)C(Oc1ccc(Cl)cc1)n1cncn1 (stereo not given)
not listed: [20]
inactive: all other assays above

C=CCOC(=O)C(C)(C)OC(=O)c1cc(-n2c(=O)cc(C(F)(F)F)n(C)c2=O)ccc1Cl
active: [1] 1.88 µM | [3] 30.3 µM | [5] 3.97 µM | [7] 3.51 µM | [9] 6.34 µM | [12] 27.9 µM | [14] 1.89 µM | [17] 6.73 µM
not listed: [19] | [20]
inactive: all other assays above

CS(=O)(=O)c1cc(C(F)(F)F)ccc1C(=O)c1cnoc1C1CC1
inactive: all assays above

Cn1c(-c2ccccc2)cc(-c2ccccc2)[n+]1C
active: [1] 5.47 µM | [3] 20 µM | [9] 7.72 µM | [12] 23.8 µM | [16] 12 µM
not listed: [13] | [19]
inactive: all other assays above

CSC(=O)c1c(C(F)F)nc(C(F)(F)F)c(C(=O)SC)c1CC(C)C
active: [1] 11.4 µM | [5] 4.27 µM | [6] 13.4 µM | [7] 26.9 µM | [17] 16.3 µM | [20] 5.05 µM | [19] 26.3 µM
not listed: [18]
inactive: all other assays above

O=C(Nc1ccccc1-c1ccc(Cl)cc1)c1cccnc1Cl
active: [9] 0.128 µM | [14] 0.843 µM
not listed: [19] | [20]
inactive: all other assays above

CCOc1nc(F)cc2nc(S(=O)(=O)Nc3c(Cl)cccc3Cl)nn12
active: [9] 34 µM
not listed: [19] | [20]
inactive: all other assays above

CN=C=S
not listed: [13] | [19]
inactive: all other assays above

CCOP(=S)(OCC)Oc1nc(Cl)n(C(C)C)n1
not listed: [19]
inactive: all other assays above
